Assay results from PubChem BioAssay AID1456 (Vanderbilt High Throughput Screening Facility, 2008).
In all, about 190,000 compounds went through this assay and about 4,100 (2.2%) were called active. This is one part of a sample in which actives are shown more often than they occur.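 The calls were made as follows: active = thallium flux slope and its plate-corrected score both differing from the plate sample mean at a set confidence after two filtering rounds, in either direction; inactive = the rest.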

Biological target: Solute carrier family 12 member 5 (Homo sapiens) (UniProt Q9H2X9)
Experiment: modulation of human KCC2 ion transport – cell-based, HEK293 KCC2, FluoZin-2 fluorescence, MLSMR, primary screen (AID 1456);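 also: slope of fluorescence scaled to starting intensity during 10 to 20 s after thallium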
Settings: KCC2 cells, thallium flux FluoZin-2 fluorescence; at 10 µM

Sequence of Solute carrier family 12 member 5 (Homo sapiens) (Q9H2X9 whole entry, looked up): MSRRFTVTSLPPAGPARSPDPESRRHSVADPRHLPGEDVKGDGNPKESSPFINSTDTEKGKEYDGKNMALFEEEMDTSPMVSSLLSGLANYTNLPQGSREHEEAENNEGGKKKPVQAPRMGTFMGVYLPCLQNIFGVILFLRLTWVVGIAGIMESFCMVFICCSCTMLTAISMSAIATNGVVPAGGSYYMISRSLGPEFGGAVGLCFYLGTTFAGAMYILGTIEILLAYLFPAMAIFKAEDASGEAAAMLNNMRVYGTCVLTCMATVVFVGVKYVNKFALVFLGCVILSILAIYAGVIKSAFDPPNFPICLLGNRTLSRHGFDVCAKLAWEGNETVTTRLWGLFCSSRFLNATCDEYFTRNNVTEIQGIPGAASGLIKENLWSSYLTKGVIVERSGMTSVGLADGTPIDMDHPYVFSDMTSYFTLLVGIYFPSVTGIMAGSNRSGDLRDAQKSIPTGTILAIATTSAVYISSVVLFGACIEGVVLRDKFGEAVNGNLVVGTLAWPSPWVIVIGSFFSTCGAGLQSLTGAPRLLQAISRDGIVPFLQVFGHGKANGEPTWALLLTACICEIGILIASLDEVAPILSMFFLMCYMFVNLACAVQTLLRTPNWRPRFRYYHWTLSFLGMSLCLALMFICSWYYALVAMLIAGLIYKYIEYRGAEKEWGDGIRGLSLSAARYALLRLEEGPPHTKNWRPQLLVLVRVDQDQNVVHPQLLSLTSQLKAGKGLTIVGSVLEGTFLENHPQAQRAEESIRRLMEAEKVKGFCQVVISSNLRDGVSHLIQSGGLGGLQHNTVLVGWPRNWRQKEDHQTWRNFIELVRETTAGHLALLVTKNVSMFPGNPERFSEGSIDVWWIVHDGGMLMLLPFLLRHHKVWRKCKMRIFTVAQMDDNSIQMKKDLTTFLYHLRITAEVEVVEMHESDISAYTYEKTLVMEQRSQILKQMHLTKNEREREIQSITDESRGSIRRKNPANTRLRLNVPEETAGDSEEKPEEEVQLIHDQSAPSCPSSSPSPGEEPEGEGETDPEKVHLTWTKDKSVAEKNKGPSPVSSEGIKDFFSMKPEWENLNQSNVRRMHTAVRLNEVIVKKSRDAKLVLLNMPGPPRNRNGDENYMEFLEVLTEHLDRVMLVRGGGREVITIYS

B-score of Tl+ flux slope (higher = more flux/activation; lower = inhibition), active:
COc1cccc2sc(Nc3nc(C)c(C(C)=O)s3)nc12 16.2, C/C(=N\NC(=S)NC1CCCCC1)c1ccc(C)o1 13.6, Cc1ccc(/C=N/NC(=S)NC2CCCCC2)o1 13.3, Cc1ccc(-c2noc(CN3CCN(Cc4ccccc4)CC3)n2)cc1 -2.45, C=CCNC(=S)N/N=C/c1ccc(C)s1 14, COc1ccc(Cl)cc1C(=O)NNC(=S)NC(=O)/C=C/c1ccco1 28.5, CCOc1ccc(NC(=O)CN(C)CC(=O)Nc2cccc(Cl)c2C)cc1OCC -5.58, C[C@@H](C(=O)Nc1ccc2ccccc2c1)[C@@H]1C[C@@]1(C)[C@@H](NC(=O)c1cccnc1)c1ccccc1 -2.53, COc1cccc2sc(NNC(=O)c3nc4ccccc4s3)nc12 92.4, O=C(CSc1nnc(-c2cccs2)n1Cc1ccccc1)N1CCc2ccccc2C1 -5.7, O=C(NNC(=S)NC(=O)c1cn(-c2ccccc2)nc1-c1ccccc1)c1ccncc1 8.65, CCc1ccc2nc3sc(C(=O)Nc4nnc(CC)s4)c(N)c3cc2c1 -4.25, N#Cc1c(-c2ccc(Cl)cc2)c2c([nH]c1=S)CCCC2 13.8, COc1ccccc1/C=C/C=N/n1c(-c2ccc(Cl)cc2Cl)n[nH]c1=S 11.5, Cc1ccc(-n2[nH]c(C)c(/C=N/N3C(=O)c4cccc5cccc(c45)C3=O)c2=O)cc1 41.4, O=C(CNCc1cccs1)Nc1cc(S(=O)(=O)N2CCCC2)ccc1Cl -3.68, O=C(N/N=C/c1coc2ccccc2c1=O)c1cc2ccccc2o1 5.52, Oc1ccc2ccccc2c1N=Nc1nccs1 111, CC(C)n1cnc2c(Nc3cccc(Cl)c3)nc(N(CCO)CCCO)nc21 -2.56, COc1cccc(NC(=S)NC(=O)c2c(Cl)c(C)nn2C)c1 39.2

B-score of Tl+ flux slope (higher = more flux/activation; lower = inhibition), inactive:
O=C(Nc1ccc([N+](=O)[O-])cc1)C1CC12CCC2 (stereo unspecified) -0.552, Cc1ccc(-c2csc(NNC(=O)c3ccccc3)n2)cc1 -5.47, S=C(NCCc1ccccc1)N1CCn2cccc2C1c1ccncc1 (stereo unspecified) -2.41, COc1ccc2[nH]c(=O)c(CNc3ccc(C)c(C)c3)cc2c1 0.158, CCOC(=O)C1CCCN(C(=O)/C=C/c2ccc(OC)cc2)C1 (stereo unspecified) -0.769, Cc1ccc(S(=O)(=O)N2CCN(C(=O)COC(=O)c3c(C)noc3C)CC2)c(C)c1 0.177, CCn1c(O)c(N=NC(=O)c2cccc(S(=O)(=O)N3CCCCC3)c2)c2ccccc21 -0.0952, Cc1cc(C(=O)NNC(=S)NC(C)c2ccccc2)cs1 (stereo unspecified) -1.17, Oc1ccc2ccccc2c1C=Nc1ccccc1 -0.244, Cc1cccc(N(C)C(=O)c2cc3c(=O)[nH]c4ccc(C)cc4c3s2)c1 0.185, COc1ccccc1CNC(=O)Cn1c(=O)oc2cc(Cl)ccc21 0.172, O=c1[nH]n(-c2cccc(Cl)c2)c2ncccc12 0.268, O=C(NCc1ccco1)C1CCCN1S(=O)(=O)c1ccccc1C(F)(F)F (stereo unspecified) 0.797, CC(C)CC(=O)NC(=S)NNC(=O)c1cccc([N+](=O)[O-])c1 0.86, CCC1(C)Cc2c(sc3nc(SC)[nH]c(=O)c23)CO1 (stereo unspecified) 0.823, Cc1ccc(C)c2c1cc(C)c1nnc(SCC(=O)Nc3cccc(C(=O)O)c3)n12 4.23, Cc1csc(=Nc2ccccc2)n1CCO 0.00145, S=C(Nc1cccc(Cl)c1)Nc1ccc2cn[nH]c2c1 -0.0612, CCOC(=O)C1CCN(C(=O)Nc2cccc(OC)c2)CC1 0.26, O=C(NCCc1ccccc1)Oc1ccc(Cl)cc1 -2.47, Nn1c(SCc2ccccc2)nnc1C1CCCCC1 0.0386, O=C1N(c2ccccc2)C(=Nc2ccccc2)SC12CC2 -0.447, COc1ccc(OCC(=O)NNC(=O)c2ccc(-c3ccccc3)cc2)cc1 -0.294, C/C(=N\NC(=O)CC(C)C)c1c(C(F)(F)F)[nH]n(-c2nc3ccccc3s2)c1=O -1.82, CC1=NNC(=O)C1CCC(=O)N/N=C(\C)c1ccc(Cl)cc1 (stereo unspecified) -0.012, CC(NC(=O)C(=O)Nc1nccs1)c1ccccc1 (stereo unspecified) 2.74, Cc1ccc(OCc2nc(C#N)c(N3CCCC3)o2)cc1 -0.743, c1ccc2c(NC3C4CC5CC(C4)CC3C5)nc(N3CCOCC3)nc2c1 (stereo unspecified) -0.0419, COc1ccc(CCNC(=O)c2ccco2)cc1 0.796, O=C(O)c1ccc(/C=N/Nc2nc(N3CCCCC3)nc(N3CCCCC3)n2)cc1 -1.4, CC(C)(C)C(=O)NNC(=O)c1ccc(Oc2cc(Cl)cc(Cl)c2)o1 4.1, O=C(O)CCC(=O)Nc1nc2ccc([N+](=O)[O-])cc2s1 -0.905, NCC(=O)c1cccc2ccc[n+]([O-])c12 1.34, COc1ccc(CCN2C(=O)CC(N3CCC(C(N)=O)CC3)C2=O)cc1OC (stereo unspecified) 0.129, O=[N+]([O-])C(=c1ccc2c(c1)N1C3=C(CCCC3)CC3CCCCC31N=2)[N+](=O)[O-] (stereo unspecified) -0.0507, Cc1ccc2cc(/C=N/NC(=O)[C@@H]3CCCN3)c(Cl)nc2c1 0.721, COc1ccc(OCCC(=O)c2ccc(OC)cc2)cc1 0.534, C=CCn1c(=S)sc2c(=O)[nH]c(C)nc21 -0.647, COCc1cc(=O)oc2cc(NS(=O)(=O)c3ccc(C)cc3)ccc12 0.0356, COc1ccc(Cl)cc1NC(=O)CN(C)C(=O)CNC(=O)C12CC3CC(CC(C3)C1)C2 0.0604, COC(=O)Cn1c(O)c(N=NC(=O)OC)c2ccccc21 1.85, COc1ccc(S(=O)(=O)Nc2cccnc2)c(Cl)c1Cl 0.54, CCCCCCCC(=O)OC(CN1CCCCCC1)CN1CCCC1=O (stereo unspecified) -0.767, CCOC(=O)CSc1nc(C)c(Oc2ccc(Cl)cc2Cl)c(=O)[nH]1 -0.98, S=C(NNC(=S)NC1CC2CCC1C2)NC1CC2C=CC1C2 (stereo unspecified) 0.801, COc1ccc(N(Cc2ccccc2)S(=O)(=O)c2cccc(C(=O)O)c2)cc1 -1.07, Cc1cc(C)n(CC(C)NCc2c(C(=O)N3CCOCC3)nc3c(C)cccn23)n1 (stereo unspecified) 0.104, Cc1ccc2c(c1)nnc1nnc(SCC(=O)O)n12 -0.0291, COc1ccc(Cl)cc1C(=O)NNC(=O)c1nc2nc(C)cc(C)n2n1 -1.53, CCOCCn1c(-c2ccccc2)nc2ccccc21 0.025, CCN(CC)CCCN=C(N)N 0.285, O=C(Nc1ccc(-c2nnc(-c3ccccc3)o2)cc1)c1ccc(Br)o1 1.83, O=C(NC(=S)Nc1cccc2c(O)cccc12)c1cccc(Br)c1 1.46, Cc1n[nH]c(=S)n1/N=C/c1ccc(Br)o1 -0.354, CCC(O)CNc1nc(-n2nc(C)cc2C)nc2sc3c(c12)CC(C)(C)OC3 (stereo unspecified) -1.67, CC(=O)Nc1ccc(OCC(=O)NCc2ccc(C)cc2)cc1 -0.00613, CCCc1cc(-c2n[nH]c(=S)n2CC)c2ccccc2n1 -0.942, O=C(O)CCCCCCCCCC[n+]1ccccc1 0.183, COC(=O)c1ccc(COc2cc([N+](=O)[O-])cc3cccnc23)cc1 0.95, N#Cc1c(NCCO)ccc([N+](=O)[O-])c1NCCO -0.904, Cc1cc(NC(=O)OC(C)C)ccc1-c1ccc(NC(=O)OC(C)C)cc1C -0.761, COc1ccc(-n2c(C)csc2=S)cc1 0.0167, Cc1cc(C)nc(SCc2cn3c(C)cc(C)nc3n2)n1 -0.647, COc1ccnc(Oc2ccccc2)c1-c1ncn[nH]1 0.306, Cn1nnc(NC(=S)NC(=O)c2ccccc2)n1 0.462, CC(=O)Nc1ccc(/C=C/C(=O)c2ccccc2)cc1 -1.42, O=C(O)C(NS(=O)(=O)c1cccc2nsnc12)c1ccccc1 (stereo unspecified) 0.0778, O=C(O)c1ccccc1-c1ccccc1C(=O)Nc1cccc2ccccc12 -0.144, Cc1ccc(NC(=O)Nc2cc(-c3ccccc3)nn2C)cc1Cl 0.308, Cc1cc(=O)[nH]c(SCC(N)=O)c1C#N 0.485, CN=C1C=C/C(=N/N=c2\ccn(O)cc2C)C=C1C 0.0998, COc1cccc(Nc2nc(N)c([N+](=O)[O-])c(NCc3ccco3)n2)c1 -0.0593, COc1ccccc1NC(=O)c1cc(Cl)nc2ccccc12 0.201, O=C(Nc1cccnc1)c1cc([N+](=O)[O-])ccc1Cl -0.0312, Cc1nc(N)sc1N=Nc1c(C)n(C)n(-c2ccccc2)c1=O 0.0239, CCOc1c(Nc2cccc(Cl)c2)c(=O)c1=O -0.192, COc1cccc(CNC(=O)CCN2C(=S)NC(C)(C)CC2C)c1 (stereo unspecified) -1.19, O=C(CSc1nc2ccccc2s1)Nc1ccc(C(=O)O)cc1 0.381, O=C(Nc1ccccc1)c1cc2ccccc2[nH]1 -1.8, C/C(=N/NC(=O)c1ccc(Br)o1)c1ccc(C)o1 2.02, COc1ccc(C(=O)N/N=C2\CCS(=O)(=O)c3ccc(F)cc32)cc1OC 0.15
